Screening results: PubChem BioAssay, National Center for Advancing Translational Sciences (NCATS)
Pol eta inh-1: inhibitors of human DNA polymerase eta; Q9Y253; recombinant Pol eta, fluorescent DNA replication assay; Potency, µM (top dose mostly 114 µM), for inactives: at the highest dose activity change, negative = inhibition, actives largely listed as inhibitors; 390,000 compounds, 1.2% hits; AID 588591; note: % is set by controls: 0 for no effect and ±100 for the full control effect
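Pol eta (10 nM) was preincubated with compounds for 15 min at room temperature, after which fluorescent replication substrate (50 nM final) was added to start the reaction. Fluorescence was read kinetically at 0 and 10 min.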
WRN inhibitor: WRN helicase (human) inhibition; Q14191; WRN helicase unwinding, fluorescent forked duplex, kinetic; Potency, µM (doses to about 114 µM), for inactives: at the highest dose activity change, negative = inhibition, hits mostly inhibitors; 360,000 compounds, 0.46% hits; AID 651768; note: % is set by controls: 0 for no effect and ±100 for the full control effect; nearly all actives have a fitted effect of over 55% in size
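Primary qHTS, 1536-well format. 20 nM WRN + compound, 15 min RT; start with 100 nM forked fluorophore/quencher duplex, 2 mM ATP (final); kinetic read ex 525/em 598 nm.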
Pol kappa inh-1: DNA polymerase kappa (human) inhibition; Q9UBT6; purified Pol kappa, fluorescent DNA synthesis assay, 10 min; Potency, µM (top dose mostly 107 µM), for inactives: at the highest dose activity, negative = inhibition, most hits filed as inhibitors; 400,000 compounds, 0.53% hits; AID 588579; note: % is set by controls: 0 for no effect and ±100 for the full control effect
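Pol kappa 10 nM + cpd, 15 min RT; start w/ substrate 50 nM final; fluorescence kinetic read, 0 and 10 min. Neg ctrl: buffer, no enzyme.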
Pol beta inh: inhibitors of human DNA polymerase beta; P06746; Pol beta primer extension/strand displacement, fluorescence kinetic; Potency, µM (highest dose often 114 µM), for inactives: at the top dose activity change, negative = inhibition, actives largely listed as inhibitors; 340,000 compounds, 1.3% hits; note: % is set by controls: 0 for no effect and ±100 for the full control effect
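Human Pol beta at 10 nM; strand-displacement substrate 50 nM final. Compound exposure 15 min at room temperature before start, reaction 10 min at room temperature.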
FEN1 inh: human FEN1 inhibition; P39748; Recombinant FEN1 flap cleavage, fluorescence, 15 min; Potency, µM (doses to about 114 µM), for the others: at the highest dose activity change, negative = inhibition, usual class: inhibitors; 390,000 compounds, 0.35% hits; note: % is set by controls: 0 for no effect and ±100 for the full control effect; nearly all actives have a fitted effect of over 65% in size
Target sequence (P39748 whole entry, looked up): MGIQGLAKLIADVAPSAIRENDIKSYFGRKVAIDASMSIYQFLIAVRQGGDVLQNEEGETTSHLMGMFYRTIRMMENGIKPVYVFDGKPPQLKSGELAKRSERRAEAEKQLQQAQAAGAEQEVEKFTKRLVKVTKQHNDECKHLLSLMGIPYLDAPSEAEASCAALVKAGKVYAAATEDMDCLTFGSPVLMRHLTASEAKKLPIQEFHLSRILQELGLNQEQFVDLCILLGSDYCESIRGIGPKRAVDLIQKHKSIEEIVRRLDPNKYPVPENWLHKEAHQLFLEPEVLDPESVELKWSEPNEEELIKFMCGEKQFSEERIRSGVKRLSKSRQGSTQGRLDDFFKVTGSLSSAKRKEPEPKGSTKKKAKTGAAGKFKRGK
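FEN1 at 10 nM, compound pretreatment for 15 min (room temperature), 50 nM final substrate to initiate; endpoint reads at 0 and 15 min; DMSO-only plates used as vehicle background.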
POLI inh: DNA polymerase iota (human) inhibition | Q9UNA4 | Pol iota fluorescent replication assay, 10 min | Potency, µM (doses to about 115 µM), for inactives: at the highest dose activity, negative = inhibition, usual class: inhibitors | 390,000 compounds, 1% hits | AID 588590
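Fluorescent replication assay read twice, at 0 min and 10 min after adding 50 nM (final) substrate. Enzyme (10 nM) and compounds were first incubated 15 min at room temperature; enzyme-free buffer wells were negative controls.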
HEK293 viability: reduces HEK-293 cell viability in GALK counter-screen. shares compounds with Pol eta inh-1. HEK-293 viability, ATP luminescence (CellTiter-Glo), 24/48 h. Potency, µM (series often up to 46.1 µM), for the others: at the highest dose activity change, negative = cytotoxicity, actives largely listed as inhibitors. 170 compounds, 10% hits. AID 2547; note: % is set by controls: 0 for no effect and ±100 for the full control effect
Pol kappa inh-2: confirmation of human DNA polymerase kappa inhibitors; 920 compounds, 76% hits; shares compounds with Pol eta inh-1; AID 720501; purified Pol-kappa, fluorescent strand-displacement substrate; Potency, µM, actives largely listed as inhibitors
Pol eta inh-2: Pol eta (human) inhibition, cherry-pick confirmation; 2,600 compounds, 64% hits; shares compounds with Pol eta inh-1; AID 720502; Potency, µM, hits mostly inhibitors; Pol eta primer extension, TAMRA/BHQ fluorescence, 10 min
* hit, by the source's call; ? = inconclusive; / = not tested or not shown; ! = repeats disagree; [ ] = remark or other dose. The list is not random: actives were taken first. Their share in the collection is about 2.4%. Calls come from the whole dose curve; as a rule, active = well fitted curve in the direction sought with a large enough effect; inconclusive = small, poorly fitted or top-dose-only effect, or another doubt; inactive = no such curve, though single readings can be large; an effect the other way counts as inactive or inconclusive. Potency is the fitted concentration of half-maximal effect.

SMILES | Pol eta inh-1 | WRN inhibitor | Pol kappa inh-1 | Pol beta inh | FEN1 inh | POLI inh | Pol eta inh-2 | others
CCc1ccc(C(=O)c2cn(CC(=O)Nc3ccc4c(c3)OCO4)c3ccc(Cl)cc3c2=O)cc1 | -9% | / | -6% | 2% | -2% | 44% | /
CC(C)Cn1cc(NC(=O)NCc2cccc(Cl)c2)c2ccccc2c1=O | -1% | / | -19% | 0% | 7% | -6% | /
Cc1ccc(S(=O)(=O)N2CCN(c3nc(-c4cccs4)cc4ccccc34)CC2)cc1 | / | / | -11% | / | -4% | 27% | /
O=C(Nc1cccnc1Cl)c1ccc(=O)oc1 | 20µM* | ? | 45µM* | 13µM* | 20µM* | 22µM* | ?
CCCc1cc(=O)[nH]c(Nc2ccc(C)c(O)c2)n1 | -15% | / | -3% | 0% | 11% | 26% | /
O=C(COc1ccc([N+](=O)[O-])cc1)Nc1nnc(-c2cccnc2)s1 | 40µM* | -18%[57.1 µM] | ? | 16µM* | ? | 18µM* | ? | Pol kappa inh-2=47*
COc1ccc(CCNC(=O)c2ccc(Cn3c(=O)c4cccn4c4cccnc43)cc2)cc1OC | -14% | / | 1% | -29% | -2% | -6% | /
COc1cccc(C2N=C(Nc3nc4ccccc4o3)NC3=C2C(=O)CC(C)(C)C3)c1 (stereo not drawn) | / | / | / | / | / | / | / | HEK293 viability=6%
CCOC(=O)NCCOc1ccc(Oc2ccccc2)cc1 | / | / | -2%[60.1 µM] | / | / | / | /
Cc1nnc(N2CCN(C(=O)Nc3cc(F)ccc3F)CC2)c2nn(-c3ccc(Cl)cc3)c(C)c12 | / | / | -19% | ? | -20% | 5% | /
CC1=NN(c2nc(-c3ccccc3)cs2)C(=O)C1 | 50µM* | ? | -36% | -1% | 8% | ? | ?
Cc1cc(Cl)ccc1NS(=O)(=O)c1c(C(=O)N2CCCCCC2)c(C)n(C)c1C | -15% | / | -19% | 18% | -9% | 8% | /
Cc1cc(C)cc(-n2nnc(-c3nsc(NC(=O)c4ccccc4Cl)n3)c2C)c1 | ? | / | -11% | 7.9µM* | -22% | ? | / | Pol kappa inh-2=?
COc1ccccc1/C=c1/[nH]c(=O)/c(=C\c2ccccc2OC)[nH]c1=O | / | / | 7% | / | 5% | 12% | /
Nc1cc2c(cc1[N+](=O)[O-])OCO2 | 45µM* | -21%[57.1 µM] | ? | 28µM* | -31% | ? | ?
COc1cccc(NCc2nnc(SC(C(=O)N(C)C)c3ccccc3)n2C2CCCCC2)c1 (stereo not drawn) | / | / | -12% | / | -9% | 1% | /
O=C(COCc1cc(-c2cccs2)on1)N1CCN(c2ccc(F)cc2)CC1 | 0% | / | -4% | -3% | -17% | 18% | /
Oc1ccc(N=Nc2ccc(Br)cc2)c(O)c1 | -9% | 1% | -2% | 13% | 3% | 9% | /
O=C(O)COc1ccc(C(=O)c2cccs2)c(Cl)c1Cl | / | / | 1%[19.4 µM] | / | / | / | /
Cc1cc(-c2n[nH]c(=S)n2/N=C/C=C/c2ccco2)n[nH]1 | 45µM* | ? | 89µM* | 40µM* | -33% | 18µM* | ?
COc1ccc(CCNC(=O)c2ccc(Cl)cc2)cc1OC | 5% | 5% | -7% | 1% | -1% | 99% | /
Cc1cc2c(cc3c(SCc4ccc(Cl)cc4)nncn32)o1 | 3% | / | -13% | -1% | 14% | 5% | /
Cc1ccccc1OCC(=O)Nc1cc(C)c(O)c(-c2nc3ccccc3o2)c1 | / | / | 2% | / | 0% | ? | /
N#Cc1c(/N=C/c2ccc(-c3ccccc3C(=O)O)o2)sc2c1CCCC2 | 28µM* | -27% | -31% | 28µM* | -21% | ? | 67*
COc1cc(/C=C(/C#N)C(=O)Nc2ccccc2)c(Br)cc1OCc1ccc(C(=O)O)cc1 | 79µM* | ? | -16% | -14% | -19% | ? | ?
SMILES | Pol eta inh-1 | WRN inhibitor | Pol kappa inh-1 | Pol beta inh | FEN1 inh | POLI inh | Pol eta inh-2 | others
COc1cc(/C=C2/C(=N)N3C=CSC3=NC2=O)ccc1OCCCOc1ccccc1C | -15% | -25% | -18% | -3% | ? | 23% | /
O=C(COc1ccccc1F)Nc1ccc(S(=O)(=O)NCc2ccco2)cc1 | -11% | -2% | -8% | -3% | 1% | 7% | /
C/C(=N\Nc1ccc(Cl)c(C(=O)O)c1)c1cccc2ccccc12 | 7.9µM* | ? | ? | 28µM* | -4% | 16µM* | 27*
Cc1oc2c(c1C(=O)Nc1cccc(C(=O)O)c1)CCCC2 | 50µM* | -7%[11.6 µM] | -15% | ? | -13% | 79µM* | ?
Cc1nnc(SCC2=C(C(=O)O)N3C(=O)C(NC(=O)c4cccc(F)c4F)C3SC2)s1 (stereo not drawn) | 32µM* | -7%[11.6 µM] | ? | 2% | -10% | 16µM* | 27*
O=C(NCC1CCCO1)c1cc(-c2ccco2)nc2ccccc12 (stereo not drawn) | 16µM* | -28% | ? | 45µM* | -4% | ? | 85*
CCOC(=O)c1cc(-c2ccc(/C=C3/C(=O)NC(=O)C(C#N)=C3C)o2)ccc1Cl | 28µM* | ? | ? | 35µM* | ? | ? | 48*
Cc1ccn2c(=O)nc(SCC(=O)NC3CCCC3)nc2c1 | 22µM* | -4%[11.6 µM] | -4% | / | -5% | ? | 76*
CN1CCN(C(=O)C2CCCCC2)CC1 | / | / | 4%[19.4 µM] | / | / | / | /
CC(C)CN1C(=O)c2ccc(C(=O)Nc3ccc(O)cc3C(=O)O)cc2C1=O | -8% | -22% | -6% | 16% | -7% | 112% | /
COc1cc(Br)c(C(=O)c2nccc3cc(OC)c(OC)cc23)cc1OC | 79µM* | -12%[11.6 µM] | 9% | -2% | -23% | 1.8µM* | ?
Cc1ccccc1NC(=O)CSc1nc(O)cc(=O)n1C | -18% | -7% | -1% | 2% | -3% | -16%[58.9 µM] | /
CCc1ccc(N=C2NC(=O)/C(=C/c3ccc(OCC(=O)O)cc3)S2)cc1 | 45µM* | ? | ? | 40µM* | ? | ? | / | Pol kappa inh-2=?
COc1ccc(-c2coc3c2c(C)cc2oc(=O)c(CC(=O)O)c(C)c23)cc1 | -14% | / | -1% | 12% | ? | -6% | /
O=C(/C=C/c1ccc(O)cc1)OC[C@H]1O[C@@H](Oc2c(-c3ccc(O)cc3)oc3cc(O)cc(O)c3c2=O)[C@H](O)[C@@H](O)[C@@H]1O | / | / | -5%[60.1 µM] | / | / | / | /
COc1ccc(-c2cc3nc(C)cc(-c4ccc(OC)cc4)n3n2)cc1 | -16% | -3% | -8% | 11% | 6% | 0% | /
